About 1,700 (3.3%) of roughly 52,000 compounds were called active. For the sample, actives were picked, then their nearest neighbours and some compounds at random. A number with no mark means an inactive call. Cut-off read from the data, not from the text of the source: active = survival mostly below about 52% (no sharp cut-off); inactive = mostly above about 56%.
What follows are compounds tested on Wild type (assay: growth inhibition of S. aureus wild type versus tarO mutant, primary screen, teichoic acid synthesis inhibitors, RN4220, OD600 (AID 463173)). Conditions: S. aureus RN4220 wild type/DeltatarO growth, OD600, 18 h, hits give low values, screened at 18.75 µg/mL (by protocol).

Row | Structure (SMILES) | survival
1 | COc1cccc(NC(=O)Cn2c(=O)n(CCCCC(=O)NCc3ccc4c(c3)OCO4)c(=O)c3ccccc32)c1 | 92%
2 | COc1cccc(NC(=O)N(Cc2c[nH]c3ccccc23)C2CCCCCC2)c1 | 63%
3 | COc1ccc2c(CNCCc3cccs3)c(C(=O)O)n(Cc3ccc(F)cc3Cl)c2c1 | 115%
4 | CCCCN(CC)CCNC(=O)c1cc2c(-c3ccc(Cl)cc3)nn(C)c2s1 | 5% (active)
5 | CCC(C)NC(=O)Cn1c(=O)n(-c2cc(OC)cc(OC)c2)c(=O)c2ccccc21 (stereo not drawn) | 94%
6 | Cc1ccc(CNC(=O)CCc2c(C)nn(-c3ccc(N4CCOCC4)nn3)c2C)cc1 | 135%
7 | COc1ccc(NC(=O)CC2C(=O)N(c3ccc(C)cc3)C(=O)N2C2CCCCC2)cc1 (stereo not drawn) | 74%
8 | CCN1CCC(N(Cc2ccc(F)cc2)C(=O)Nc2cc(Cl)ccc2C(=O)OC)CC1 | 80%
9 | O=C(/C=C/c1cn(CC(O)CN2CCCCCC2)c2ccccc12)c1ccc(Br)cc1 (stereo not drawn) | 14% (active)
10 | CCC1CCCCN1CCCNC(=O)c1[nH]c2ccccc2c1Sc1ccc(Cl)cc1 (stereo not drawn) | -1% (active)
11 | CCOc1ccccc1N(C)C(=O)Cn1cnc2onc(-c3ccc(F)cc3)c2c1=O | 90%
12 | N#C/C(=C/c1ccc(O)cc1)c1nc(-c2ccc(-c3ccccc3)cc2)cs1 | 0% (active)
13 | CC(=O)N1c2ccccc2C(C)(c2ccc(C)cc2)CC1(C)C (stereo not drawn) | -2% (active)
14 | Cc1ccc2c(c1)sc1nc(=O)n(-c3ccc(Cl)cc3)c(=O)n12 | 77%
15 | Nc1ccc(S(=O)(=O)N2CCSC2C(=O)O)cc1 (stereo not drawn) | 101%
16 | COc1cc(NC(=O)c2cc3c(=O)n(Cc4cccs4)ccc3nc2C)cc(OC)c1OC | -2% (active)
17 | COc1ccc2[nH]c(=O)c(CN(C(=O)Nc3ccccc3)C3CCCC3)cc2c1 | 103%
18 | COc1ccc(-c2nc(-c3ccccc3)c(-c3ccc(O)cc3)[nH]2)cc1 | 3% (active)
19 | CCOC(=O)c1cc2sccc2n1CC(=O)NC(C)C | 100%
20 | O=C(Nc1ccccn1)c1ccccc1O | 110%
21 | Cc1csc2nc(COC(=O)c3ccc(F)cc3)cc(=O)n12 | 81%
22 | CCN1CCOC(=O)C1CC(=O)Nc1ccc(C(C)=O)cc1 (stereo not drawn) | 65%
23 | O=c1[nH]c(SCc2cccc(Cl)c2)nc2c1CCC2 | 91%
24 | COc1ccc(CNC(=O)c2cnn(-c3ccc(F)cc3)c2-n2cccc2)cc1 | 113%

Row | Structure (SMILES) | survival
25 | COc1ccc(CNC(=O)c2cc3sccc3n2Cc2ccc(C)cc2)cc1 | 91%
26 | CCOc1ccc(NC(=O)c2sc(-n3nc(C)c(CCC(C)C)c3C)nc2C)cc1 | 123%
27 | CN1C=CC=C/C1=C1\SC(=S)N(C2CCCCC2)C1=O | 120%
28 | Cc1cccc(C(=O)Nc2ccc(OCc3cc(=O)n4ccc(C)cc4n3)cc2)c1 | 55%
29 | Cc1ccc(-c2nc(CS(=O)CC(=O)NCc3ccccc3Cl)c(C)o2)cc1 (stereo not drawn) | 72%
30 | CCCOCc1cc(CN2CCN(c3ccccc3OC)CC2)c(O)c2ncccc12 | 99%
31 | CS(=O)(=O)CC[C@@H](C(=O)NCCc1ccccc1)N1Cc2ccccc2C1=O | 90%
32 | Cc1ccc(Cn2c(=O)n(Cc3ccccc3Cl)c(=O)c3ccccc32)cc1 | 56%
33 | CN1CCN(C(CNC(=O)c2ccc(F)cc2)c2ccc3c(c2)OCO3)CC1 (stereo not drawn) | 70%
34 | COc1ccc(NC(=O)CN(c2ccc(C)cc2)S(=O)(=O)c2cccs2)cc1 | 84%
35 | CC(C)(C)c1ccc(S(=O)(=O)N2CCC(Oc3ccc(-n4cnnn4)cc3)CC2)cc1 | 81%
36 | O=C(O)c1cnc2ccccn2c1=O | 109%
37 | Cc1nnc(NC(=O)CSc2nccn2Cc2ccc(Cl)cc2)s1 | 118%
38 | Cc1cn2c(=O)cc(COC(=O)c3ccc(NC(=O)c4ccc(F)cc4)cc3)nc2s1 | 70%
39 | COc1ccc(-c2[nH]ncc2C(=O)NCc2cccc(F)c2)cc1 | 78%
40 | COc1cccc(CNC(=O)c2cc(C)nc3c2c(C)nn3-c2cccc(F)c2)c1 | 131%
41 | CC1=CC(C)(C)Nc2ccc(OC(=O)c3ccco3)cc21 | 125%
42 | COc1cc(-c2noc(CSc3nc(-c4ccccc4)cc(=O)[nH]3)n2)cc(OC)c1OC | 59%
43 | Cc1cc(NC(=O)COCc2cc(-c3ccc(F)cc3)on2)ccc1Br | 82%
44 | COC(=O)c1ccc2c(=O)n(CCCCCC(=O)N3CCN(c4ccc(OC)cc4)CC3)c(=O)[nH]c2c1 | 66%
45 | COc1ccc(C2Nc3ccccc3-n3c(-c4ccccc4)c4c(=O)n(C)c(=O)n(C)c4c32)cc1 (stereo not drawn) | -3% (active)
46 | CCCCN(C)CCCNC(=O)c1cc(-c2cccnc2)nc2ccccc12 | 77%
47 | COc1ccccc1N1CCN(c2ncnc3c2cnn3-c2ccc(C)cc2)CC1 | 63%
48 | CC1=Nc2cc(C(=O)N3CCCCC3)ccc2Sc2ccc(C)cc21 | 3% (active)

Row | Structure (SMILES) | survival
49 | Cc1ccc(-n2cnc3cc(C(=O)NCc4ccccc4Cl)ccc32)c(C)c1 | 10% (active)
50 | O=C(Cn1nc(-c2nccc3ccccc23)oc1=O)N1CCCc2ccccc21 | 103%
51 | Cc1ccccc1CNC(=O)c1ccc(Cn2c(SCc3cccc(F)c3)nc3cccnc32)cc1 | 70%
52 | Cc1nn(CCC(=O)N2CCN(c3ccccc3)CC2)c(C)c1S(=O)(=O)N1CCCC1 | -6% (active)
53 | CCCCN(C)C(=O)CSc1c2c(nc3ccc(Cl)cc13)CCCC2 | -2% (active)
54 | COc1cccc(CNC(=O)c2c(C)nn(-c3cccc(C)c3)c2-n2cccc2)c1 | 71%
55 | CCOc1ccccc1NS(=O)(=O)c1ccc2c(c1)oc(=O)n2C | 82%
56 | Cc1ccc(C(C)C)c(OCCCn2c(=O)oc3ccc(C)cc32)c1 | -10% (active)
57 | CC(C)OCCCNc1ncnc2sc3c(c12)CCCC3 | 79%
58 | COc1ccc(Cl)cc1NC(=O)CCC(=O)N1CCOc2ccccc21 | 83%
59 | Cc1cc(NC(=O)c2cccs2)cc(-c2nc3cc(Cl)ccc3o2)c1O | 87%
60 | CC(C)(C)NSc1nc2ccccc2s1 | 68%
61 | Cc1ccc(NC(=O)Cn2c(=O)n(Cc3nc(-c4ccccc4)no3)c(=O)c3cc4c(cc32)OCO4)cc1F | 89%
62 | COc1ccccc1NC(=O)c1cc2c(-c3ccccc3)nn(-c3ccccc3)c2s1 | 77%
63 | CC(C)CCNc1ccc(-c2ccc(Cl)cc2)nn1 | 106%
64 | CCOC(=O)Cn1cnc2c(cnn2-c2ccc(C)c(C)c2)c1=O | 72%
65 | COc1ccc(NC(=O)Cn2c(=O)n(Cc3nc(C)no3)c(=O)c3cc4c(cc32)OCO4)cc1OC | 70%
66 | CCOC(=O)c1cccnc1SCC(=O)N(CC)c1cccc(C)c1 | 70%
67 | Cc1ccc(-n2ncc3c(NCCc4ccccc4)ncnc32)cc1Cl | 65%
68 | CCOC(=O)C1CCCN(c2c(C(=O)c3ccc(OCC)cc3)cnc3ccccc23)C1 (stereo not drawn) | 0% (active)
69 | N#Cc1nc(COc2ccccc2Cl)oc1NCCc1ccccc1 | 25%
70 | Cc1ccc(-c2onc(C)c2C)cc1S(=O)(=O)NCc1cccs1 | 119%
71 | O=C(NC1CCCCC1)c1cc(Nc2cccc(C(F)(F)F)c2)nc2ccccc12 | 72%
72 | CCCCn1c2ccc(F)cc2c2nnc(SCCN3CCCCC3)nc21 | 139%

Row | Structure (SMILES) | survival
73 | COc1cccc(Nc2cc(-c3ccccc3)nc(C)n2)c1 | 49%
74 | CCNc1nc(NC(N)=S)nc(NC(C)(C)C)n1 | 112%
75 | CCN(c1ccc(OC)cc1)S(=O)(=O)c1ccc2[nH]c(=O)ccc2c1 | 72%
76 | COC(=O)c1ccc([C@@H]2Nc3c(C)cc(C)cc3[C@@H]3C=CC[C@@H]32)cc1 | 87%
77 | Cc1cccc(NC(=O)c2c(Br)sc3c2CCCC3)c1 | 0% (active)
78 | Cc1ccc(C)c(CSc2nc3ccncc3n2Cc2nc(-c3ccccc3Cl)oc2C)c1 | 61%
79 | COc1ccc(-c2n[nH]c3c2C(c2ccc(Cl)cc2Cl)NC3=O)cc1 (stereo not drawn) | 0% (active)
80 | COc1cccc(NC(=O)Cn2nc(N3CCN(c4ccccc4)CC3)ccc2=O)c1 | 85%
81 | O=C(c1ccc2c(c1)N(Cc1ccccc1F)C(=O)c1ccccc1S2=O)N1CCCCC1 (stereo not drawn) | 89%
82 | COC(=O)c1c(NC(=O)c2cccs2)sc2c1C(C(=O)OC)CC2 (stereo not drawn) | 104%
83 | CC(NC(=O)c1cc(-c2ccc(Cl)cc2)on1)c1ccccc1 (stereo not drawn) | 140%
84 | O=C(CSc1ncc2c(n1)-c1ccccc1N(Cc1ccc(F)cc1)S2(=O)=O)NCc1ccccc1 | 76%
85 | Cc1ccc(-n2nnc(-c3nsc(NC(=O)c4ccccc4C)n3)c2C)cc1Cl | 159%
86 | COc1cccc(/C=N/c2nc3ccccc3n2C)c1O | 106%
87 | COc1ccc(-c2cc(C(=O)Nc3sc4c(c3C#N)CCCC4)no2)cc1OC | 80%
88 | Cc1cccc(-c2nnc(SCC(=O)OC(C)C)n2C)c1 | 106%
89 | Cc1cccc2nc(-c3ccccn3)c(Nc3ccccc3)n12 | 21% (active)
90 | COc1ccccc1OC(C)C(=O)Nc1cccc(-c2nc3ccccc3o2)c1 (stereo not drawn) | 3% (active)
91 | COc1cc(NC(=O)CN(C)S(=O)(=O)c2ccc3c(c2)CCCC(=O)N3)cc(OC)c1OC | 81%
92 | Cc1cccc(-c2noc(CSc3nc(-c4ccc(F)cc4)cc(=O)[nH]3)n2)c1 | 82%
93 | Cc1ccc(Cl)cc1N1CCN(C(=O)c2cn(CC(C)C)c(=O)c3c2c2ccccc2n3C)CC1 | 87%

— PubChem BioAssay AID463173 (ICCB-Longwood Screening Facility, Harvard Medical School, 2010)
